The source of these data is PubChem BioAssay (EPA / NIEHS).

Molecules are shown by their SMILES. Calls of active or inactive are those of the source. The calls were made as follows: active = hit-call score of the fitted dose curve at least 0.9, where 1 is the maximum; inactive = score below 0.9.

In assay [1] the target is Bile acid receptor (Homo sapiens) (UniProt Q96RI1). The assay is described as follows: ATG_IR1_CIS: Attagene CIS-FACTORIAL HepG2 Assay for human Nuclear Receptor Subfamily 1 Group H Member 4 (NR1H4), IR1 submotif (AID 2282946). Particulars: IR1 reporter transcription, actives raise or lower the signal. The procedure, abridged: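 Cells (human HepG2) carry transiently transfected cis-promoter reporter transcription units. Compounds are incubated 24 h, total RNA is reverse-transcribed and amplified, and labelled fragments are resolved by capillary electrophoresis. Curves use DMSO as baseline.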

The nature of assay [2]: ATG_ISRE_CIS: Attagene CIS-FACTORIAL HepG2 Assay for human Interferon Regulatory Factor 1 (IRF1) binding to an Interferon-Stimulated Response Element (ISRE) (AID 2282948). Conditions: HepG2 ISRE cis-reporter (Attagene), mRNA transcription readout; actives raise or lower the signal. The procedure, abridged: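 Quantitation relies on labelled RT-PCR fragments separated by capillary electrophoresis. Human HepG2 cells bearing cis-promoter reporter constructs were treated 24 h; DMSO served as baseline for bidirectional fitting.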

Assay [3] in a line: ATG_M_06_CIS: Attagene CIS-FACTORIAL HepG2 Assay for M06 Transcription Factor (Internal Marker) (AID 2282950). Particulars: HepG2 Attagene CIS-FACTORIAL M06 internal marker reporter; actives raise or lower the signal. The procedure, abridged: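 Cells (HepG2, transiently carrying cis-driven reporter units) receive chemical for 24 h before RNA isolation. Reporter cDNA is PCR-amplified, FAM-labelled by primer extension, HpaI-digested and sized on a capillary analyser.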

Assay [4] concerns the target Hypoxia-inducible factor 1-alpha (Homo sapiens) (UniProt Q16665). Briefly: ATG_HIF1a_CIS: Attagene CIS-FACTORIAL HepG2 Assay for human Hypoxia Inducible Factor 1 (HIF1A) (AID 2282951). Conditions: HepG2 Attagene cis-factorial HIF1a reporter transcription; actives raise or lower the signal. The procedure, abridged:
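Measures endogenous transcription-factor activity through cis-regulated reporter mRNA in HepG2. Cells dosed 24 h; transcripts quantified by RT-PCR with 6-FAM-labelled products separated by capillary electrophoresis; DMSO serves as negative control.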

The target in assay [5] is Hepatocyte nuclear factor 6 (Homo sapiens) (UniProt Q9UBC0). Briefly: ATG_HNF6_CIS: Attagene CIS-FACTORIAL HepG2 Assay for human Hepatocyte Nuclear Factor 6 (HNF6) (AID 2282952). Particulars: HepG2 Attagene cis-factorial HNF6 reporter transcription; actives raise or lower the signal. The procedure, abridged: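 Transiently transfected HepG2 cells expressing cis-regulated reporter transcription units were exposed to chemical for 24 h in a 24-well format. Reporter transcript abundance was determined by fluorescence capillary electrophoresis.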

Assay [6] deals with Heat shock factor protein 1 (Homo sapiens) (UniProt Q00613). Briefly: ATG_HSE_CIS: Attagene CIS-FACTORIAL HepG2 Assay for human Heat Shock Transcription Factor 1 (HSE) (AID 2282953). Conditions: HepG2 HSE cis-reporter, Attagene RNA transcription; actives raise or lower the signal. The procedure, abridged: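 Liver-derived HepG2 cells carry transiently introduced multiple reporter units governed by cis promoters. Reporter RNA measured 24 h post-dose through reverse transcription, PCR amplification, fluorescent labelling and capillary electrophoresis, normalised to DMSO.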

Assay [7] in a line: ATG_PBREM_CIS: Attagene CIS-FACTORIAL HepG2 Assay for human Phenobarbital-responsive Enhancer Module (PBREM) (AID 2282955). Conditions: HepG2 PBREM cis-reporter, Attagene multiplexed transcription; actives raise or lower the signal. The procedure, abridged: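 Fluorescence of labelled reporter cDNA fragments, resolved by capillary electrophoresis, gives mRNA induction in transfected HepG2 cells treated for 24 h; DMSO serves as negative control and baseline.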

Assay [8] has as its target Paired box protein Pax-6 (Homo sapiens) (UniProt P26367). The assay is described as follows: ATG_Pax6_CIS: Attagene CIS-FACTORIAL HepG2 Assay for human Paired Box 6 (PAX6) (AID 2282956). Conditions: HepG2 CIS-FACTORIAL PAX6 reporter transcription, RNA readout; actives raise or lower the signal. The procedure, abridged:
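After twenty-four hours of chemical exposure, transfected HepG2 cells are harvested for RNA. Cis-promoter reporter transcripts are amplified, fluorescently labelled and sized by capillary electrophoresis, with gain and loss of signal scored against DMSO.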

A short description of assay [9]: ATG_PXRE_CIS: Attagene CIS-FACTORIAL HepG2 Assay for human Pregnane X Receptor Element (PXRE) (AID 2282957). Particulars: HepG2 Attagene CIS-FACTORIAL PXRE reporter, mRNA; actives raise or lower the signal. The procedure, abridged: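 Cis-element reporter mRNA in human hepatoma HepG2 cells is measured 24 h post-dosing by RT-PCR, primer-extension labeling and capillary electrophoresis; gain or loss of signal is fitted relative to DMSO.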

Assay [10] is described as follows: ATG_PPRE_CIS: Attagene CIS-FACTORIAL HepG2 Assay for human Peroxisome Proliferator-activated Response Element (PPRE) (AID 2282958). Particulars: HepG2 PPRE cis-element reporter, Attagene transcription factor profiling; actives raise or lower the signal. The procedure, abridged: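 Cells are first transfected transiently with the multiplexed reporter library, then dosed for 24 h. Total RNA is reverse-transcribed, amplified, fluorescently end-labeled and HpaI-cut before capillary electrophoresis; activity is fitted bidirectionally against DMSO controls.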

Assay [11] can be described thus: ATG_RORE_CIS: Attagene CIS-FACTORIAL HepG2 Assay for human RAR-related Orphan Receptor Element (RORE) (AID 2282959). Conditions: HepG2 Attagene cis-factorial RORE reporter, mRNA; actives raise or lower the signal. The procedure, abridged:
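Cells were HepG2 carrying transfected cis-regulated reporter constructs, dosed for 24 hours. Total RNA was reverse-transcribed and reporter cDNA amplified, fluorescently labeled and sized by capillary electrophoresis. Activity was fitted bidirectionally relative to DMSO.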

Assay [12] in a line: ATG_Sox_CIS: Attagene CIS-FACTORIAL HepG2 Assay for human SRY-box transcription factor (SOX) (AID 2282960). Conditions: HepG2 Attagene cis-factorial SOX reporter, mRNA; actives raise or lower the signal. The procedure, abridged:
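Transient MRTU transfection of HepG2; 24 h compound incubation; TriZol RNA, oligo(dT) RT, PCR, 6-FAM primer extension, HpaI cut, CE. Bidirectional fit, DMSO = baseline.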

The target in assay [13] is Transcription factor Sp1 (Homo sapiens) (UniProt P08047). Briefly: ATG_Sp1_CIS: Attagene CIS-FACTORIAL HepG2 Assay for human Specificity Protein 1 (Sp1) (AID 2282961). Conditions: HepG2 Sp1 cis-reporter transcription, actives raise or lower the signal. The procedure, abridged:
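Endogenous Sp1 activity was gauged in human liver HepG2 cells bearing transfected reporter units under a cis-regulating promoter. After 24 h dosing, reporter mRNA was quantified by RT-PCR with capillary electrophoresis, and activity fitted bidirectionally versus DMSO.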

A short description of assay [14]: ATG_SREBP_CIS: Attagene CIS-FACTORIAL HepG2 Assay for human Sterol Regulatory Element Binding (SREBP) (AID 2282962). Particulars: HepG2 Attagene cis-factorial SREBP reporter, mRNA; actives raise or lower the signal. The procedure, abridged:
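Twenty-four hours after chemical dosing of transfected HepG2 cultures, reporter RNA was converted to cDNA, amplified, end-labelled with 6-FAM and resolved by capillary electrophoresis. Responses were fitted relative to DMSO.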

In assay [15] the target is Signal transducer and activator of transcription 3 (Homo sapiens) (UniProt P40763). Briefly: ATG_STAT3_CIS: Attagene CIS-FACTORIAL HepG2 Assay for human Signal Transducer and Activator of Transcription 3 (STAT3) (AID 2282963). Conditions: HepG2, Attagene cis-factorial STAT3 reporter transcription; actives raise or lower the signal. The procedure, abridged: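 After a 24 h compound incubation, total RNA from MRTU-transfected HepG2 cells was converted to cDNA and reporter sequences PCR-amplified, labelled and profiled by capillary electrophoresis. Gain and loss of signal were referenced to DMSO.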

A short description of assay [16]: ATG_TCF_b_cat_CIS: Attagene CIS-FACTORIAL HepG2 Assay for human T-Cell-Factor with beta-catenin (TCF/b-cat) (AID 2282965). Conditions: HepG2 TCF/beta-catenin cis-reporter transcription, actives raise or lower the signal. The procedure, abridged:
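Endogenous transcription factor activity is captured through cis-promoter reporter constructs transiently introduced into human HepG2 liver cells. Induced reporter mRNA is measured after 24 h and fitted bidirectionally relative to DMSO.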

A short description of assay [17]: ATG_M_32_CIS: Attagene CIS-FACTORIAL HepG2 Assay for M32 Transcription Factor (Internal Marker) (AID 2282949).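 Also: background control marker of the multiplexed CIS panel rather than a real target.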 Conditions: HepG2 Attagene cis-factorial M32 reporter, mRNA; actives raise or lower the signal. The procedure, abridged: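 Internal background marker read-out: RT-PCR/capillary electrophoresis fluorescence of reporter transcripts from transiently transfected HepG2 cells after 24 h chemical exposure. Activity fitted bidirectionally relative to DMSO negative control.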

Assay [18] is described as follows: ATG_MRE_CIS: Attagene CIS-FACTORIAL HepG2 Assay for human Metal Responsive Element (MRE) (AID 2282954). Particulars: HepG2 MRE cis-reporter transcription, Attagene multiplex; actives raise or lower the signal. The procedure, abridged:
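After a 24 h chemical exposure, transiently transfected HepG2 cells yield RNA whose reporter sequences are amplified, FAM-labelled and sized by capillary electrophoresis. Curves are fitted bidirectionally relative to DMSO.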

Assay [19] in a line: ATG_TA_CIS: Attagene CIS-FACTORIAL HepG2 Assay for human TA Basal Promoter (AID 2282964). Conditions: HepG2 Attagene CIS-factorial TA basal promoter reporter; actives raise or lower the signal. The procedure, abridged:
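Background internal-marker endpoint from a 52-component HepG2 cis-reporter panel. Cells treated 24 h; reporter transcripts quantified via RT-PCR and CE fluorescence against DMSO baseline.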

The nature of assay [20]: ATG_GRE_CIS: Attagene CIS-FACTORIAL HepG2 Assay for human Glucocorticoid Response Elements (GRE) (AID 2282947). Conditions: HepG2 GRE cis-reporter, Attagene multiplex mRNA; actives raise or lower the signal. The procedure, abridged:
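Assay uses human hepatoma HepG2 cells transfected with cis-promoter reporter units, exposed 24 h. mRNA from reporters detected by RT-PCR plus capillary electrophoresis; DMSO serves as negative control and baseline.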

Sequence of Heat shock factor protein 1 (Homo sapiens) (Q00613 whole entry, looked up): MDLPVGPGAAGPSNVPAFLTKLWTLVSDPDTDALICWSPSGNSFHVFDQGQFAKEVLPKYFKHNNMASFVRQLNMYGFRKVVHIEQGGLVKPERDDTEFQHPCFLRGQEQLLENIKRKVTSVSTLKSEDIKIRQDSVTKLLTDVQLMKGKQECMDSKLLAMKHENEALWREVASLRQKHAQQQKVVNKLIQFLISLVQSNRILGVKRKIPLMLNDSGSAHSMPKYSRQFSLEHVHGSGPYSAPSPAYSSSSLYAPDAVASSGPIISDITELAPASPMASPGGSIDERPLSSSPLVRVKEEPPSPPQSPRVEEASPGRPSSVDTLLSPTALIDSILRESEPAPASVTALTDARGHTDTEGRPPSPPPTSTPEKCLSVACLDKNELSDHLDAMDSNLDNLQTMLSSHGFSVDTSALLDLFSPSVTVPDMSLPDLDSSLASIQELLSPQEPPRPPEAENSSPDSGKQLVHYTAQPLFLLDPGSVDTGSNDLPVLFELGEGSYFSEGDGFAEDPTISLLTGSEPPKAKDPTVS
Sequence of Hepatocyte nuclear factor 6 (Homo sapiens) (Q9UBC0 whole entry, looked up): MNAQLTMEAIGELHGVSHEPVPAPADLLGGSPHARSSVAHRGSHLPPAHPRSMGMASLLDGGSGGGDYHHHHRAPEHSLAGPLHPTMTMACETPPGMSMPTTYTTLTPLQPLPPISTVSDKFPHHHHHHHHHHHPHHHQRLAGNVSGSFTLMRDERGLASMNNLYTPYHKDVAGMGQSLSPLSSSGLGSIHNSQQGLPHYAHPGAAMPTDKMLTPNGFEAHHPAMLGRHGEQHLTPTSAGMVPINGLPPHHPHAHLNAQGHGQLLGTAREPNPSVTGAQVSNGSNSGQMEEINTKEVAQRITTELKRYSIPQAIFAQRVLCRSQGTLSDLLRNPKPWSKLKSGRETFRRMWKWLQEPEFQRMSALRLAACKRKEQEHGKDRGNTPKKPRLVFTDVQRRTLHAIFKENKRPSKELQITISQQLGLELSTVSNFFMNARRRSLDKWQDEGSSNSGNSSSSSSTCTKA
Sequence of Hypoxia-inducible factor 1-alpha (Homo sapiens) (Q16665 whole entry, looked up): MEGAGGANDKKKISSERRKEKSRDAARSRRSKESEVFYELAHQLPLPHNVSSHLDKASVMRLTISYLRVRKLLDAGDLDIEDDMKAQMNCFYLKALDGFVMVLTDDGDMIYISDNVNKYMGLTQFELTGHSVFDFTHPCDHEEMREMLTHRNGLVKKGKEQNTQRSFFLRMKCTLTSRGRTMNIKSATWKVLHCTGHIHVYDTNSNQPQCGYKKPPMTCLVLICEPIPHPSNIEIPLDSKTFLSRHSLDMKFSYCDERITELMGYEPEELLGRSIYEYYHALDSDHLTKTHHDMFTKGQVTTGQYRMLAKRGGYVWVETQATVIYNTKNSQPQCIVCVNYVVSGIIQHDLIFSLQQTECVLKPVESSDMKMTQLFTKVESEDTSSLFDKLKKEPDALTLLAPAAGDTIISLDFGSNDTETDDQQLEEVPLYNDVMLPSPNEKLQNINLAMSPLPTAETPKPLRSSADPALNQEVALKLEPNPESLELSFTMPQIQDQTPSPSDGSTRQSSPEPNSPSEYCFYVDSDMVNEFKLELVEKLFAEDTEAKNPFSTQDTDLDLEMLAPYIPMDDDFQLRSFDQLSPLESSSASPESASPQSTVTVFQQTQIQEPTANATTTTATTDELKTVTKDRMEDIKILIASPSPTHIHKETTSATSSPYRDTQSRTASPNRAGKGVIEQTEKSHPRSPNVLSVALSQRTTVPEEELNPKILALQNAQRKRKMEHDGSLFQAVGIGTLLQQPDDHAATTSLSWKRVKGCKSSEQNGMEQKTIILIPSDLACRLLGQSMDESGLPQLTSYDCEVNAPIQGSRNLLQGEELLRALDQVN
Sequence of Bile acid receptor (Homo sapiens) (Q96RI1 whole entry, looked up, the tested form may be a part): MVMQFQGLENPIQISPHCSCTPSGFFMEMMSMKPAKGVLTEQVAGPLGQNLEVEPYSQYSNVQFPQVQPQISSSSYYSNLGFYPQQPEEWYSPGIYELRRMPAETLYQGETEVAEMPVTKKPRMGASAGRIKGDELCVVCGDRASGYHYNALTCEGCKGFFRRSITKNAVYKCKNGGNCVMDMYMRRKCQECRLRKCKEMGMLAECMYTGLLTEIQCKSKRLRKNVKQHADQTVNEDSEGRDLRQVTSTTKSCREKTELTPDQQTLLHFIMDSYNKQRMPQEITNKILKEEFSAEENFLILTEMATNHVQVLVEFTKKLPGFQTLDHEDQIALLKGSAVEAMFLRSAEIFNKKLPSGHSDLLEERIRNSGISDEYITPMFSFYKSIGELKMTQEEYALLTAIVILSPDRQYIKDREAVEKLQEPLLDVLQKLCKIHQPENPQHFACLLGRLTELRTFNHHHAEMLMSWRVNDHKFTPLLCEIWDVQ
Sequence of Paired box protein Pax-6 (Homo sapiens) (P26367 whole entry, looked up): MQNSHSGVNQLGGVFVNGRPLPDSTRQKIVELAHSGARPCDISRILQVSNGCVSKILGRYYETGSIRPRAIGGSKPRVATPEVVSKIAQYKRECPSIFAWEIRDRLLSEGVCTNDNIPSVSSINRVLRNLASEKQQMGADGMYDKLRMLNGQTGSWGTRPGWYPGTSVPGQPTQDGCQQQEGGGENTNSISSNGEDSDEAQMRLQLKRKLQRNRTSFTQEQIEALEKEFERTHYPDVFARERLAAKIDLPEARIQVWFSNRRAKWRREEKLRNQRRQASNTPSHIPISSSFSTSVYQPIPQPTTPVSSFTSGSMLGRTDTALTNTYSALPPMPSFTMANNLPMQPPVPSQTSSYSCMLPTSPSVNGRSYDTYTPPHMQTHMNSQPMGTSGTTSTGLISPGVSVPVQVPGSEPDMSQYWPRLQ
Sequence of Signal transducer and activator of transcription 3 (Homo sapiens) (P40763 whole entry, looked up): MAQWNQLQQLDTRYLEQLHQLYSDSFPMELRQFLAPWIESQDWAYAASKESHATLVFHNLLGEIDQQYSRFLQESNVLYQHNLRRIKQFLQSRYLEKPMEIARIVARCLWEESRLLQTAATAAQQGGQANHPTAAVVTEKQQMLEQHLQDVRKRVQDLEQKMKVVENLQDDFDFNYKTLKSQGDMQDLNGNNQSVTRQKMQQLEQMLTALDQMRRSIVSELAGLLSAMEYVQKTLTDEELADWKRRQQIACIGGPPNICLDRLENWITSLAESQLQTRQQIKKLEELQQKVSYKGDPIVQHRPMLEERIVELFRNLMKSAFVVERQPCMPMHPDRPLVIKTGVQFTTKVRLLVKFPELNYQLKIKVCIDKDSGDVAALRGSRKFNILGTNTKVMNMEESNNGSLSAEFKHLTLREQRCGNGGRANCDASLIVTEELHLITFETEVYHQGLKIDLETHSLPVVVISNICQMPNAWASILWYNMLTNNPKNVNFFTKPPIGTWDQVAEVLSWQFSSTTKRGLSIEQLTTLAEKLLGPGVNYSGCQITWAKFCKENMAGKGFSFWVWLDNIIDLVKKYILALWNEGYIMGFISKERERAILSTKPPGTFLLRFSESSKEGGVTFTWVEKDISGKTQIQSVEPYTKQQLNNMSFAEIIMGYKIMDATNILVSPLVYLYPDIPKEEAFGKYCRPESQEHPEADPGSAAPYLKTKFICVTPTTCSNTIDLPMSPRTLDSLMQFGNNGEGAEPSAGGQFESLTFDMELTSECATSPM
Sequence of Transcription factor Sp1 (Homo sapiens) (P08047 whole entry, looked up): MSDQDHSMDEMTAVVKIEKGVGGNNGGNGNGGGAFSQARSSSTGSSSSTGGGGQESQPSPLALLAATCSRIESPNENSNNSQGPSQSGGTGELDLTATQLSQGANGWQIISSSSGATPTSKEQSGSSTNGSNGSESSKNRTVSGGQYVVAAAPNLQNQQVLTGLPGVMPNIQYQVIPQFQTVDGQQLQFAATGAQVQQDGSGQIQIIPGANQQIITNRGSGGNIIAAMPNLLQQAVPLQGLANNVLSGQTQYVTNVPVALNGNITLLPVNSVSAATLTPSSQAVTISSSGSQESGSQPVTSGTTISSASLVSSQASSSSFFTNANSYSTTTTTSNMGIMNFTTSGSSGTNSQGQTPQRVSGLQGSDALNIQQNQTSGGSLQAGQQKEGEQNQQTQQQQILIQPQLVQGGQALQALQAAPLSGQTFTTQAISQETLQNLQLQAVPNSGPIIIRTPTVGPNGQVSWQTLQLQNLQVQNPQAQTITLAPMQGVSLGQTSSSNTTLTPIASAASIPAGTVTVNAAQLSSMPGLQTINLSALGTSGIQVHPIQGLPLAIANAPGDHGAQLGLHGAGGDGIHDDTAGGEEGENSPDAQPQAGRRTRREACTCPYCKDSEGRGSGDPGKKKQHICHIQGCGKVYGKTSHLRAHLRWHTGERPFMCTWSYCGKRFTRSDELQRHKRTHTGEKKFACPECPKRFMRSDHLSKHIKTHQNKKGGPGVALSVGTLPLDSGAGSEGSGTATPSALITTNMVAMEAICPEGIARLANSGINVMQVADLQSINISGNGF

With `Cc1ccc(Nc2ccc(O)c3c2C(=O)c2ccccc2C3=O)cc1`, the compound was classed as inactive in [1], in assay [2], in assay [3], in assay [4], in assay [5] and in [6]. For the same compound, the result in assay [7], in assay [8], in assay [10], in [11], in assay [12] and in [13] was inactive. Further, the outcome in assay [14], in assay [15] and in assay [16] was inactive. Besides, the concentration at half-maximal activity (AC50) in [9] was 4.96 µM (active).

With `Sc1nc(S)nc(S)n1`, the compound was called inactive in [1], in [2], in assay [17], in [3], in assay [4] and in assay [5]. Moreover, the compound was classed as inactive in assay [6], in [18], in [8], in assay [9], in [11] and in assay [12]. For the same compound, the result in assay [14], in assay [15] and in assay [16] was inactive.

As to `CC(=O)Nc1ccc(C)cc1C`, the call in assay [1], in assay [2], in assay [17], in assay [3], in assay [4] and in assay [5] was inactive. In addition, the compound was classed as inactive in assay [6], in [18], in assay [7], in assay [8], in assay [9] and in assay [10]. Further, the outcome in [11], in [12], in assay [14], in [15], in assay [19] and in [16] was inactive.

In the case of `COc1cc(C(C)(C)C)c(O)c(C(C)(C)C)c1`, the results for the AC50 in [1] and in assay [9] were 69.8 µM (active) and 2.09 µM (active), respectively. For the same compound, the compound was called inactive in [20], in [3], in [4], in assay [5], in assay [6] and in assay [18]. Besides, the result in [8], in assay [10], in assay [11], in [12], in assay [14] and in [19] was inactive. In addition, the compound was called inactive in [16].

By AC50 is commonly meant the midpoint of the concentration-response curve, whichever way the signal moves.
